PGC1a acetyl inh – lowers PGC1a acetylation signal in U2OS cells; AlphaScreen anti-acetyl-lysine; with virally co-expressed GCN5 acetyltransferase; inhibition, % at 15.6 µM; hit rate 0.17% among 350,000;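 active means every replicate shows inhibition of at least 40%; inconclusive means mean inhibition at least 40% but some replicate below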
EWS-Fli inh – inhibitors of EWS/Fli oncoprotein transcriptional activity | A673 NR0B1-luciferase reporter, viability-normalised | inhibition, % at 12.6 µM | hit rate 0.67% among 350,000;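 active means mean inhibition of at least 50% after viability correction, with every replicate also passing that limit; inconclusive means mean reaches 50% but only one of two replicates passes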;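 further: firefly luciferase signal divided by Alamar Blue viability fluorescence both relative to DMSO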
LGR2 inh – inhibitors of bursicon-induced Drosophila LGR2 receptor cAMP signaling; HEK293 LGR2, CRE-luciferase, bursicon-stimulated, 4 h; hit rate 0.35% among 380,000; inhibition, % at 9.99 µM;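 active means drop in luminescence signal, shown as inhibition above about 50% in the replicate tests, limit read from the data, passing the limit was not always enough; inconclusive means probably only some replicates passing the limit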;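 further: agonist challenge used bursicon conditioned medium at about half maximal strength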
LMP1 NFkB inh – Epstein-Barr LMP1 NF-kappaB reporter inhibition | inhibition, % at 12.5 µM | hit rate 0.69% among 350,000 | LMP1-induced NF-kappaB luciferase reporter cells, luminescence; in the data active means inhibition above about 41%; inconclusive means no clear call, values can overlap the other calls
PAX8 reporter – lowers PAX8-driven luciferase in RMG-I cells. RMG-I TPO-luciferase reporter, SteadyGlo, 24 h. inhibition, % at 12.6 µM. AID 652154. hit rate 1.2% among 360,000;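 active means mean replicate inhibition at least 60% with every replicate also reaching 60%; inconclusive means only one of the two criteria is met; inactive means mean below 60% and not all replicates reaching 60%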;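 further: luciferase light reporting Pax8 driven TPO promoter activity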
TRPM1 prom inh – inhibitors of MITF-driven TRPM1 promoter in melanoma cells; hit rate 0.83% among 330,000; inhibition, % at 12.5 µM; SK-MEL-5 TRPM1 promoter luciferase, 24 h;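 active means mean inhibition across replicates of 60% or more, whatever share of single replicates reaches that level; inconclusive means some that reach 60%, reason not given; inactive means mean inhibition across replicates below 60%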
Of the large screens only hits and unclear results are named; the others gave an inactive call. Hits are enriched below; roughly 2.2% of the tested compounds scored in any of these assays.

O=C1CCC(C(=O)N2CCCCCC2)CN1CCc1ccc(Cl)cc1 (centres undefined)	LMP1 NFkB inh 69 (no result: EWS-Fli inh)
C=CCC[C@H](Cc1ccc(F)cc1)C(=O)OC[C@@H](Cc1c[nH]c2ccccc12)NC(=O)[C@@H](CC=C)CC(=O)N(CCO)Cc1ccccc1	PAX8 reporter 83.6
COc1ccc(C(=O)/C=C/Sc2nc3ccccc3o2)cc1	EWS-Fli inh 55
Cn1c(CCN2CCN(c3ccccn3)CC2)nc2cc(NS(=O)(=O)c3ccc(Cl)cc3)ccc21	PAX8 reporter 90 (no result: EWS-Fli inh)
FC(F)(F)c1cnc(NNC(=S)Nc2ccc(Cl)cc2)c(Cl)c1	PAX8 reporter 76 (no result: PGC1a acetyl inh, EWS-Fli inh)
C[C@H]1CN([C@@H](C)CO)S(=O)(=O)c2ccc(C3=CCCC3)cc2O[C@H]1CN(C)C(=O)c1ccccn1	none (no result: LMP1 NFkB inh, PAX8 reporter, TRPM1 prom inh)
COc1ccc(C#Cc2ccc([C@@H]3[C@H](CO)N4CCCCN(C(=O)Nc5ccc(F)cc5)C[C@@H]34)cc2)cc1	PAX8 reporter 107 (no result: EWS-Fli inh, LMP1 NFkB inh, TRPM1 prom inh)
Cc1[nH]c(=O)c(C(=O)/C=C/c2ccccc2F)c2c1CCCC2	LGR2 inh 86, LMP1 NFkB inh 81, TRPM1 prom inh 84 (no result: PAX8 reporter)
CC(C)(C)c1ccc(-c2cn(-c3ccc(Br)cc3)c3[n+]2CCCS3)cc1	PAX8 reporter 95.3, TRPM1 prom inh 90.3 (no result: PGC1a acetyl inh)
CCCC(NCC(O)COc1ccc(-c2ccccc2)cc1)c1ccccc1 (centres undefined)	LGR2 inh 75.0 (no result: PGC1a acetyl inh)
COc1ccccc1S(=O)(=O)N1CC[C@H]2[C@H](CO)Nc3ccc(-c4ccccc4F)cc3[C@H]21	none (no result: LMP1 NFkB inh, TRPM1 prom inh)
CC(CNC1CCCCC1)OC(=O)c1ccccc1 (centres undefined)	LMP1 NFkB inh 62 (no result: PGC1a acetyl inh)
C[C@@H]1CCCCO[C@H](CN(C)Cc2ccncc2)[C@H](C)CN([C@@H](C)CO)C(=O)c2cc(NC(=O)NC3CCCCC3)ccc2O1	EWS-Fli inh 56, PAX8 reporter 83 (no result: LMP1 NFkB inh, TRPM1 prom inh)
Cc1cc2[nH]c3c4ccccc4nc(C)c3c2cc1C	EWS-Fli inh 61, PAX8 reporter 86, TRPM1 prom inh 86 (no result: PGC1a acetyl inh)
CCN(CC)c1ccc(/C=N/Nc2nc3ccccc3[nH]2)cc1	PAX8 reporter 80.9 (no result: PGC1a acetyl inh, EWS-Fli inh)
O=C(CN1C(=O)c2ccccc2S1(=O)=O)c1ccc(F)c(F)c1	LGR2 inh 65, LMP1 NFkB inh 46, PAX8 reporter 64
COc1ccc(Oc2ccc3c(C(F)(F)F)cc(C(F)(F)F)nc3n2)cc1	none (no result: EWS-Fli inh, LGR2 inh)
N#CC1=C(N)N2C(=C(C#N)C13CCN(Cc1ccccc1)CC3)Nc1ccccc12	none (no result: EWS-Fli inh, LGR2 inh, PAX8 reporter)
C[C@H](CO)N1C[C@H](C)[C@@H](CN(C)Cc2ccc(-c3ccccc3)cc2)Oc2ccc(NC(=O)Cc3ccccc3)cc2CC1=O	PAX8 reporter 94 (no result: LMP1 NFkB inh, TRPM1 prom inh)
COc1ccc(S(=O)(=O)N(C)C[C@@H]2Oc3ccc(NS(=O)(=O)c4ccc(Cl)cc4)cc3C(=O)N([C@@H](C)CO)C[C@@H]2C)cc1	none (no result: LMP1 NFkB inh, PAX8 reporter, TRPM1 prom inh)
COC(=O)[C@]12CCCCC=C1N(Cc1cccc3ccccc13)C(=O)[C@H](CC(=O)NCc1ccccc1)C2	none (no result: PGC1a acetyl inh, LMP1 NFkB inh, TRPM1 prom inh)
CC1CCN(C(=O)/C(=C\c2cccs2)NC(=O)c2ccccc2)CC1	LMP1 NFkB inh 53 (no result: PGC1a acetyl inh)
Cc1cc2[nH]c3ccccc3c2c(C)n1	none (no result: PGC1a acetyl inh)
Cc1ccc([C@H]2C[C@H](O)[C@@H](n3cc(-c4ccc(F)cc4)nn3)CN2Cc2cccs2)cc1	EWS-Fli inh 53.3 (no result: TRPM1 prom inh)
COc1cccc(C2=CC(=O)C[C@H](c3ccc4c(c3)OCO4)C2)c1	LMP1 NFkB inh 48 (no result: EWS-Fli inh, LGR2 inh, PAX8 reporter)
C[C@H](CO)N1C[C@H](C)[C@@H](CN(C)C(=O)Nc2ccc(C(F)(F)F)cc2)OCCCC[C@H](C)Oc2ccc(NS(C)(=O)=O)cc2C1=O	none (no result: LMP1 NFkB inh, TRPM1 prom inh)
Cc1noc(C)c1NC(=O)Nc1cccc2c1O[C@@H](CN(C)S(=O)(=O)c1ccc(F)cc1)[C@@H](C)CN([C@@H](C)CO)C2=O	none (no result: LMP1 NFkB inh, PAX8 reporter, TRPM1 prom inh)
C[C@H](O)C#Cc1ccc2c(c1)O[C@H](CN(C)Cc1ccc(-c3ccccc3)cc1)[C@@H](C)CN([C@H](C)CO)S2(=O)=O	PAX8 reporter 80 (no result: LMP1 NFkB inh, TRPM1 prom inh)
CC(=O)c1ccc(Nc2cc(C)nc3ccc(C)cc23)cc1	PGC1a acetyl inh inconclusive, LGR2 inh 62
COc1ccc2c3c(n(C)c2c1)[C@@H](CO)N(C(=O)C1CCCCC1)CC31CCN(C(=O)c2ccncc2)CC1	none (no result: LMP1 NFkB inh, PAX8 reporter, TRPM1 prom inh)
CCCNC(=O)Nc1ccc2c(c1)C(=O)N(C)[C@H]1CC[C@H](CC(=O)Nc3cccc(C)c3)O[C@@H]1CO2	none (no result: LMP1 NFkB inh, TRPM1 prom inh)
COc1ccccc1S(=O)(=O)N1CC[C@@H]2[C@H]1c1cc(-c3ccc(F)cc3)ccc1N[C@@H]2CO	none (no result: LMP1 NFkB inh, TRPM1 prom inh)
CN(C)CC(=O)N1CCCCN2[C@H](C1)[C@@H](c1ccc(/C=C/c3ccccc3)cc1)[C@@H]2CO	none (no result: LMP1 NFkB inh, TRPM1 prom inh)
COc1ccc(S(=O)(=O)N(C)C[C@H]2Oc3ccc(NC(=O)C4CC4)cc3C(=O)N([C@@H](C)CO)C[C@H]2C)cc1	none (no result: LMP1 NFkB inh, TRPM1 prom inh)
COc1cc(/C=C2\N=C(C)OC2=O)cc(Cl)c1OC(C)=O	none (no result: PGC1a acetyl inh)
CC(=O)Nc1nc(-c2ccc3c(c2)CCN3C(=O)C2CC2)c(C)s1	LMP1 NFkB inh 82
O=C(Nc1ccccc1)N1CCCCN2[C@H](C1)[C@@H](c1ccc(-c3ccccc3)cc1)[C@@H]2CO	none (no result: LMP1 NFkB inh, TRPM1 prom inh)
COc1ccc(NC(=O)c2sc3ncnc(N4CCN(c5ccccn5)CC4)c3c2C)cc1Cl	LMP1 NFkB inh 44
O=C(CC1CC1)Nc1ccc2c(c1)[C@@H]1C[C@H](CC(=O)NC3CCCCC3)O[C@H](CO)[C@@H]1O2	none (no result: LMP1 NFkB inh, TRPM1 prom inh)
COc1ccc(OCC(O)CNC(C)c2ccccc2)cc1 (centres undefined)	none
C[C@@H]1CN([C@@H](C)CO)C(=O)c2cc(NC(=O)CCC(F)(F)F)ccc2O[C@@H](C)CCCCO[C@H]1CN(C)Cc1ccc(Cl)c(Cl)c1	none (no result: LMP1 NFkB inh, TRPM1 prom inh)

Compound activity: PubChem, Broad Institute
